Structures are written as SMILES. Results filed as inconclusive are left out. A call without a number means that no potency is given here. Calls of active or inactive are those of the source. The call rests on the fitted dose curve; in most records, active means well fitted curve in the direction sought with a large enough effect; inconclusive means small, poorly fitted or top-dose-only effect, or another doubt; inactive means no such curve, though single readings can be large; an effect the other way counts as inactive or inconclusive.

Test [1] concerns the target Aldehyde dehydrogenase, mitochondrial (Homo sapiens) (UniProt P05091). Put plainly: qHTS for Inhibitors of the Aldehyde Dehydrogenase Family (ALDH2) Primary screen (AID 2061308). Further: nearly all actives have a fitted effect of over 55% in size.
The target in test [2] is Retinaldehyde dehydrogenase 3 (Homo sapiens) (UniProt P47895). Kind of test: qHTS for Inhibitors of the Aldehyde Dehydrogenase Family (ALDH1A3) Primary screen (AID 2061315). On the technique in general: qHTS replaces the single test concentration by a dilution series.

Turning to `Cc1cc2c(s1)c1cnn(Cc3cc(F)ccc3C)c(=O)c1n2C`, the Potency result in test [1] and in test [2] was “inactive” each time.

As for `CSc1ccc(-c2cncc(NC(=O)c3cccs3)c2)cc1`, the Potency result in test [1] and in test [2] was “inactive” each time.

Consider `O=C(CNC(=O)c1ccc(Cl)cc1Cl)OC(C(=O)Nc1cc(C(F)(F)F)ccc1Cl)c1ccccc1` (stereo not given), for which the Potency result in test [1] and in test [2] was “inactive” throughout.

With `Fc1ccccc1-c1nnc2n1N=C(c1ccc(OC(F)F)c(OCC3CC3)c1)CS2`, the Potency result in test [1] and in test [2] was “inactive” in each case.

With `CCOC(=O)c1ccc(-n2cnc3cc(C(=O)N4CCCCC4)ccc32)cc1`, the Potency entry in test [1] and in test [2] was “inactive” in each case.

As to `c1ccc(CN(Cc2ccccc2)Cc2nnc(-c3cc4ccccc4[nH]3)o2)cc1`, the Potency result in test [1] and in test [2] was “inactive” throughout.

Regarding `O=c1[nH]c(CCl)nc2sc3c(c12)CCCC3`, the Potency result in test [1] and in test [2] was “inactive” each time.

In the case of `CCCCc1nnc(-c2cnn(C)c2N)n1CCCn1ccnc1`, the Potency result in test [1] and in test [2] was “inactive” in each case.

Consider `O=C(Nc1nc2cc(C(F)(F)F)ccc2s1)c1ccc(-c2cccc([N+](=O)[O-])c2)o1`, for which the Potency result in test [1] and in test [2] was “inactive” in each case.

Consider `CCCn1c(C)nc2c(NCCCN(CC)CC)nc(C)nc21`, for which the Potency entry in test [1] and in test [2] was “inactive” throughout.

With `O=C1CCCC2=C1C1(CCCC1)N=C(Nc1nc3ccccc3o1)N2`, the Potency entry in test [1] and in test [2] was “inactive” in each case.

On to `Cn1nnnc1Sc1ncnc2scc(-c3ccc4c(c3)OCO4)c12`, for which the Potency entry in test [1] and in test [2] was “inactive” in each case.

As to `FC(F)Oc1ccc(C2=Nn3c(nnc3-c3ccccc3Cl)SC2)cc1OCC1CC1`, the Potency entry in test [1] and in test [2] was “inactive” in each case.

In the case of `CC(C)c1nc2c(cnn2C)c(=O)n1N`, the Potency entry in test [1] and in test [2] was “inactive” in each case.

As to `O=C1c2ccccc2C(=O)N1c1cc(=O)c2ccccc2[nH]1`, the Potency result in test [1] and in test [2] was “inactive” in each case.

Regarding `Cc1ccc(NS(=O)(=O)c2cccc(F)c2)cc1C`, the Potency entry in test [1] and in test [2] was “inactive” throughout.

As to `Cc1ccc(OCCn2c(CCNC(=O)C3CCCC3)nc3ccccc32)cc1`, the Potency result in test [1] and in test [2] was “inactive” each time.

In the case of `CS(=O)(=O)c1ccc(C(=O)OCC(=O)N2CCOCC2)cc1[N+](=O)[O-]`, the Potency entry in test [1] and in test [2] was “inactive” throughout.

Consider `Cc1cc2c(s1)c1cnn(Cc3ccc(C)c(F)c3)c(=O)c1n2C`, for which the Potency result in test [1] and in test [2] was “inactive” each time.

Regarding `Cc1ccc(-c2cc(C(=O)Nc3ccccc3C)c3ccccc3n2)cc1C`, the Potency entry in test [1] and in test [2] was “inactive” throughout.

With `Cc1scc2c1C(=O)NS2(=O)=O`, the Potency entry in test [1] and in test [2] was “inactive” each time.

With `CCCCN1C(=O)c2ccccc2NC1c1ccc(OC)c(COc2c(C)cc(NC(C)=O)cc2C)c1` (stereo not given), the Potency entry in test [1] and in test [2] was “inactive” throughout.

Consider `O=C([C@H](Cc1ccc(O[S+](=O)([O-])c2cccc3cnccc23)cc1)N[S+](=O)([O-])c1cccnc1)N1CCN(c2ccccc2)CC1`, for which the Potency result in test [1] and in test [2] was “inactive” in each case.

As to `COc1ccc(O)c(CNc2ccc(S(=O)(=O)Nc3nccs3)cc2)c1`, the Potency entry in test [1] and in test [2] was “inactive” each time.

For the compound `Cc1ccc(OCCn2c(CCNC(=O)c3cccc(Br)c3)nc3ccccc32)cc1`, the Potency entry in test [1] and in test [2] was “inactive” in each case.

In the case of `O=C(OCC#CCSc1nnc(-c2cccc3ccccc23)o1)c1ccc(Cl)cc1`, the Potency entry in test [1] and in test [2] was “inactive” each time.

On to `Nc1ccc2c(=O)n3nc(Nc4ccc5c(c4)CCC5)sc3nc2c1`, for which the Potency entry in test [1] and in test [2] was “inactive” throughout.

Consider `O=C1CCc2cc(S(=O)(=O)Nc3ccncc3)ccc2N1`, for which the Potency result in test [1] and in test [2] was “inactive” in each case.

As for `Cc1noc(C)c1-c1ccc2ncnc(NCc3ccc(-c4ccccc4)cc3)c2c1`, the Potency result in test [1] and in test [2] was “inactive” throughout.

On to `CC(C)N1CCc2c(sc(NC(=O)C(F)F)c2-c2nc3ccccc3s2)C1`, for which the Potency result in test [1] and in test [2] was “inactive” each time.

For the origin of these results see PubChem BioAssay (NCATS).
